Data on nine compounds can be found in ChEMBL document CHEMBL3988442, “University of Dundee, Small-Polar-MMV Screening Library” (2021).

For part of these data: Measured potencies and affinities stand elsewhere.

Design in all cases: scale not given: direction of the effect not stated beside the values
In experiment [1] the target is Protein translocase subunit SecA (Escherichia coli (strain K12)) (UniProt P10408). Description: Assay to Identify E. coli SecA ATPase Inhibitors. Format: functional. Particulars: 30 µM.
Sequence of Protein translocase subunit SecA (Escherichia coli (strain K12)) (P10408 whole entry): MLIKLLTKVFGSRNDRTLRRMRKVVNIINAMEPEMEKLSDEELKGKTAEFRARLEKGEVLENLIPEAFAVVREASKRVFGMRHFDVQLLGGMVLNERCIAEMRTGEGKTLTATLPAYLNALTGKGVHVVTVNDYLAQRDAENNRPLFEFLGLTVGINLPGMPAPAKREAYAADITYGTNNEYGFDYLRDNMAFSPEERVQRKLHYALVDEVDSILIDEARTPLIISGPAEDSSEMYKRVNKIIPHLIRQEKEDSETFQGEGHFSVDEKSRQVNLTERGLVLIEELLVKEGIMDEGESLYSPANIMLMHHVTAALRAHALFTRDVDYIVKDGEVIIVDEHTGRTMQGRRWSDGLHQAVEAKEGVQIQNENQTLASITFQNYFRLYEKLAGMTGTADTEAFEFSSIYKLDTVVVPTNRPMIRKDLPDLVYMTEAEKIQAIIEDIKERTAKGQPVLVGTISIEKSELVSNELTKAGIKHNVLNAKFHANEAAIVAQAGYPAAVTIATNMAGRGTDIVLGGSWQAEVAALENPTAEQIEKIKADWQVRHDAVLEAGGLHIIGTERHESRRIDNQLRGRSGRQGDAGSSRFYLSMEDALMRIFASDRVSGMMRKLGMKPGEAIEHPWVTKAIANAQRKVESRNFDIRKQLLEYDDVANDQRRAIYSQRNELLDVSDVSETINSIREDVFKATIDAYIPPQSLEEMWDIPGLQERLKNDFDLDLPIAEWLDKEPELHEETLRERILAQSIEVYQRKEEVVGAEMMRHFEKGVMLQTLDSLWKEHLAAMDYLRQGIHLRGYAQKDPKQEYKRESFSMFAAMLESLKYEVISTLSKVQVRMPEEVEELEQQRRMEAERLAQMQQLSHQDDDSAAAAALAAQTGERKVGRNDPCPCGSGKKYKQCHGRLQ
Experiment [2] has as its target T1, Ubiquitin-activating enzyme e1, putative (Leishmania donovani (strain BPK282A1)) (UniProt E9BSI1).
T1 sequence (whole entry): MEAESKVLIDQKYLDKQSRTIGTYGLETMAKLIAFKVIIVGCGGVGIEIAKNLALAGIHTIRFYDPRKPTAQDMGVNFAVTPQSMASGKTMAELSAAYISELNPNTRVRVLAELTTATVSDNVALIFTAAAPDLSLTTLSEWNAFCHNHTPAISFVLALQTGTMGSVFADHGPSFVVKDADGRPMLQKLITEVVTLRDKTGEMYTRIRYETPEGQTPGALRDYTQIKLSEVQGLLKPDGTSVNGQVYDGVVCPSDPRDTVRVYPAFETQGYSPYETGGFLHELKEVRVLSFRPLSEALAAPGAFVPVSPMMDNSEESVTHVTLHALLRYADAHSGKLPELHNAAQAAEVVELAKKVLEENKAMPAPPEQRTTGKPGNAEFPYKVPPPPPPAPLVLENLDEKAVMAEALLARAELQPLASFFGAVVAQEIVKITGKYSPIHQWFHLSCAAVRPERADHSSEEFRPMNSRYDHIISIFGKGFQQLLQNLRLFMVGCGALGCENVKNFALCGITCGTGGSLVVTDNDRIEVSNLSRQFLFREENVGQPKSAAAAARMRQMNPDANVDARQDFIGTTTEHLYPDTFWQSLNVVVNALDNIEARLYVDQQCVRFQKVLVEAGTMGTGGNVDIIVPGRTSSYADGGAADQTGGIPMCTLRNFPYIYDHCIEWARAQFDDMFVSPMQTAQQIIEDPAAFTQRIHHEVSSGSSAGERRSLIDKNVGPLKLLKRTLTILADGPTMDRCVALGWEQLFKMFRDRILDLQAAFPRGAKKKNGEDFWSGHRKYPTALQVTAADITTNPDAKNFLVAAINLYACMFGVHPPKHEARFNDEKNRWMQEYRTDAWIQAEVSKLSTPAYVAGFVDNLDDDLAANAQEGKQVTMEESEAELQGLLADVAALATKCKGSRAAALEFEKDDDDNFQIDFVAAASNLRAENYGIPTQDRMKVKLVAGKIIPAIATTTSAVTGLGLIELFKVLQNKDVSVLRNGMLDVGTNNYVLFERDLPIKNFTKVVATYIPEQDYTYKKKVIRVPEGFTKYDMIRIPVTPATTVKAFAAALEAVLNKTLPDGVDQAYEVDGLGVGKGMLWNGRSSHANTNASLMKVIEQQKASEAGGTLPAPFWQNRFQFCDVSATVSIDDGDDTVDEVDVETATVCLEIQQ
Nature of the experiment: Leishmania donovani Ubiquitin Activating Enzyme (LdE1). Format: functional. As to conditions: 30 µM.

In experiment [3] the target is AMP-activated protein kinase, AMPK (Homo sapiens) (UniProt P54646+O43741+P54619+Q9UGJ0+Q9Y478+Q13131+Q9UGI9). Nature of the experiment: AMP-dependent Kinase enzyme assay. An in vitro enzyme assay that detects ADP turnover that is directly proportional to AMPK activity. This uses naive AMPK that is activated during the assay with MK-8722. Format: functional. As to conditions: 30 µM.

Experiment [4] has as its target Sialic acid-binding Ig-like lectin 9 (Homo sapiens) (UniProt Q9Y336). Nature of the experiment: Hs-Siglec9 ALPHAscreen SOP 20170721. As to conditions: 10 µM.
The test system of a further experiment is Trypanosoma cruzi. Nature of the experiment: Trypanosoma cruzi phosphomannomutase and mannose-1-phosphate guanylyltransferase assay. The experiment is classed as functional. As to conditions: 10 µM.
The target in experiment [5] is T2, Arginase-2, mitochondrial (Homo sapiens) (UniProt P78540).
T2 sequence (whole entry): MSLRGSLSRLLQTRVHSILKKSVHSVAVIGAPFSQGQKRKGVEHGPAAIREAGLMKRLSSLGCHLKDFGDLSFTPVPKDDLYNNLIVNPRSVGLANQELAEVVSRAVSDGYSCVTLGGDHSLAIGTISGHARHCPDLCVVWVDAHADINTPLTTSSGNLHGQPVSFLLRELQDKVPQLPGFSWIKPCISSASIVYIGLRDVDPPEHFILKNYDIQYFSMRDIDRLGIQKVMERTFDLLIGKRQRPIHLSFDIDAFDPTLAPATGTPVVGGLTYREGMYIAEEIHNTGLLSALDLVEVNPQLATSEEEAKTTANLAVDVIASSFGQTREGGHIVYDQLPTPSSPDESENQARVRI
Nature of the experiment: in vitro enzyme assay to detect the production of urea directly proportional to the activity of Arginase II. Note: in the data most compounds retested in dose-response had high values. The experiment is classed as functional. As to conditions: 33.3 µM.

The target in experiment [6] is T3, Proteasome subunit beta (Trypanosoma cruzi) (UniProt O96673).
T3 sequence (whole entry): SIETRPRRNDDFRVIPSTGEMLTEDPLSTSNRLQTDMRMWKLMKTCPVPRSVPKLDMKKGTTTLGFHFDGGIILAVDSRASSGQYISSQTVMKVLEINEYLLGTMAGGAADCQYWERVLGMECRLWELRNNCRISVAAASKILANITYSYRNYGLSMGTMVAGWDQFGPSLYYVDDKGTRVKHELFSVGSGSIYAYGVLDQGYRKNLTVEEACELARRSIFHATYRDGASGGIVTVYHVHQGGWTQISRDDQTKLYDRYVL
Nature of the experiment: Trypanosoma cruzi proteasome chymotrypsin-like activity (TcProtChymo) assay. Note: in the data most compounds retested in dose-response had high values. Format: functional. As to conditions: 9.37 µM.

The species entered for a further experiment is Homo sapiens. Description: To identify inhibition of the IFN signalling (Jak-Stat) pathway via expression of an eGFP reporter gene under the control of an IFN-stimulated response element (ISRE) containing MxA promoter. The experiment is classed as functional. Particulars: 30 µM. Background: In a reporter assay the amount or activity of a reporter protein is the signal.

The target in experiment [7] is T4, Tyrosyl-tRNA synthetase, putative (Trypanosoma cruzi (strain CL Brener)) (UniProt Q4DSP6).
T4 sequence (whole entry): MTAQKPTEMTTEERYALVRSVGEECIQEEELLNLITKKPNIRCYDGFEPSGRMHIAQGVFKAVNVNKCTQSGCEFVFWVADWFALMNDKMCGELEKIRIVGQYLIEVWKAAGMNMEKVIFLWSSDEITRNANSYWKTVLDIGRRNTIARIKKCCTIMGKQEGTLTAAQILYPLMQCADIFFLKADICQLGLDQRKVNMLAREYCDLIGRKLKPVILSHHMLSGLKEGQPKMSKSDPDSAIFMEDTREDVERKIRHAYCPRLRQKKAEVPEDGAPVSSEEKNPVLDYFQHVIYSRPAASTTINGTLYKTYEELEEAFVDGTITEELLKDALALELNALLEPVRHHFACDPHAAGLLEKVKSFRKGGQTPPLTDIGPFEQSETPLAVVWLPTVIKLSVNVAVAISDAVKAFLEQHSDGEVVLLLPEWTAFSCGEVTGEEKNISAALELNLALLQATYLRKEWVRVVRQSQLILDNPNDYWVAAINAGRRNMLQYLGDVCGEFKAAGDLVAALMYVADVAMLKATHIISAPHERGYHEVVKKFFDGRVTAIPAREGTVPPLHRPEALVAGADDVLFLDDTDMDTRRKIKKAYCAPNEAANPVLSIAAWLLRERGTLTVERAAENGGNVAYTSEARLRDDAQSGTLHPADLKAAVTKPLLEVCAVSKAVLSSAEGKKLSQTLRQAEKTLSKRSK
Description: Trypanosoma cruzi tyrosyl tRNA synthetase (TcYRS) _High Tyrosine SOP. Note: in the data most compounds retested in dose-response had high values. The experiment is classed as functional. As to conditions: 30 µM.

Experiment [8] concerns the target T4, Tyrosyl-tRNA synthetase, putative (Trypanosoma cruzi (strain CL Brener)). Description: Trypanosoma cruzi tyrosyl tRNA synthetase (TcYRS) SOP. The experiment is classed as functional. As to conditions: 30 µM.
Experiment [9] addresses Chromo domain-containing protein 1 (Saccharomyces cerevisiae (strain ATCC 204508 / S288c) (Baker's yeast)) (UniProt P32657). Nature of the experiment: ScCHD-1 Enzyme Inhibition Assay. Note: in the data most compounds retested in dose-response had high values. Particulars: 30 µM. Format: functional.

Sequence of Sialic acid-binding Ig-like lectin 9 (Homo sapiens) (Q9Y336 whole entry): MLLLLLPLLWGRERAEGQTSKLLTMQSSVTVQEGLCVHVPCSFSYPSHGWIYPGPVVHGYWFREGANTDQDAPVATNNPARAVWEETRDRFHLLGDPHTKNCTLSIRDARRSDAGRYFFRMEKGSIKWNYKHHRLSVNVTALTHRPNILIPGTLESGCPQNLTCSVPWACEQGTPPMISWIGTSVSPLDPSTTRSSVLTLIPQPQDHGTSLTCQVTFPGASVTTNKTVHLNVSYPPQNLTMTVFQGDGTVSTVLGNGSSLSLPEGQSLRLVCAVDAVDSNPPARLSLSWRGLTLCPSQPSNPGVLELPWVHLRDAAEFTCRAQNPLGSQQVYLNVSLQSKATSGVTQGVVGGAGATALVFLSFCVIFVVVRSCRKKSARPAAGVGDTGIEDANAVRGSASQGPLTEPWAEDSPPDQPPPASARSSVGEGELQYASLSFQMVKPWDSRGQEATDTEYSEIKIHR
Sequence of Chromo domain-containing protein 1 (Saccharomyces cerevisiae (strain ATCC 204508 / S288c) (Baker's yeast)) (P32657 whole entry, the tested form may be a part): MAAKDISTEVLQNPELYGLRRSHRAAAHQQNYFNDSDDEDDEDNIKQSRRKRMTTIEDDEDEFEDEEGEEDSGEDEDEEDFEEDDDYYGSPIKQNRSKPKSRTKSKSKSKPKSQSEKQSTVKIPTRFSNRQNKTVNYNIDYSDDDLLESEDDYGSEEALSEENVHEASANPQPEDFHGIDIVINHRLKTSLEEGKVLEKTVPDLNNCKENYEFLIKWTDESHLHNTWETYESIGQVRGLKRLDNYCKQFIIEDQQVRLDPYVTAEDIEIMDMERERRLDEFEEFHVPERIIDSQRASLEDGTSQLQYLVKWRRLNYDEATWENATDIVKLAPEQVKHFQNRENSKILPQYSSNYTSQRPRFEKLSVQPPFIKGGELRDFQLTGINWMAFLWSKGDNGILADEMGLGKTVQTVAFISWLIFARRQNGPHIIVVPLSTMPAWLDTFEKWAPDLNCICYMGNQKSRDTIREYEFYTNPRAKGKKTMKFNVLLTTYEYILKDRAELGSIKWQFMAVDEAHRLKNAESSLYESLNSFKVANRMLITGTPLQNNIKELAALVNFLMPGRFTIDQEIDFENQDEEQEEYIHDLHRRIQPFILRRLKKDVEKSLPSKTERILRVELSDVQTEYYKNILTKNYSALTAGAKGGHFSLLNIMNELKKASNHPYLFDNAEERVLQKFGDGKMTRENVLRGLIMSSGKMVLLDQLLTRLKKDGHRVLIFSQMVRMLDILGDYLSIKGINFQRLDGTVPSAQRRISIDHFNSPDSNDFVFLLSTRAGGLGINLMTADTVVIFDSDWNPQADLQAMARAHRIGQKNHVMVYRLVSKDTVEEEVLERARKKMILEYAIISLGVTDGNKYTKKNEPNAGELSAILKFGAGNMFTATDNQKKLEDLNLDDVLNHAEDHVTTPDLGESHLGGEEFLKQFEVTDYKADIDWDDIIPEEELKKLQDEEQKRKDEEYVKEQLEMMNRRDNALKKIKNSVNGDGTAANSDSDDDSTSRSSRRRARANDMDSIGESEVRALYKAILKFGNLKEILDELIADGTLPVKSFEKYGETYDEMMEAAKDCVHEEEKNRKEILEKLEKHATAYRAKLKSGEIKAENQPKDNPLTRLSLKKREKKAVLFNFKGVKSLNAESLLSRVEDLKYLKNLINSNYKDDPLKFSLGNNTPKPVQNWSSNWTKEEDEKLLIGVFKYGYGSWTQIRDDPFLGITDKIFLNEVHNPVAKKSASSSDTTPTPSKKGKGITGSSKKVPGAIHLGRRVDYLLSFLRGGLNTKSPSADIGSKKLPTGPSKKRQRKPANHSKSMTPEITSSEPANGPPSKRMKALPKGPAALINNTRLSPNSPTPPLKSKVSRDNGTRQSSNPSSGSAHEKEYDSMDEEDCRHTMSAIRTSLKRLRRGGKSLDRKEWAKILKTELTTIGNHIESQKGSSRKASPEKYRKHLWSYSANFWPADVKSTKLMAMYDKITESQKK

Regarding `O=C(Cn1cccn1)NCC1(c2ccccc2)CC1`, the Percent Effect in [1] is -4.9%; in experiment [2], 2.6%; in [3], 0.192%; in [4] it was -7.24%; in the experiment with Trypanosoma cruzi, -2.25%; in [5], 2.74%. The Percent Effect was -1.86% in [6]; 23.2% in the experiment listed under Homo sapiens; -0.952% in experiment [7]; -2.35% in experiment [8]; -6.03% in experiment [9].
`N#Cc1cccc(S(=O)(=O)N2CCCCC2CCN2CCCC2=O)c1` (centres undefined): the Percent Effect is -5.51% in [1]; -52% in experiment [2]; -6.45% in [3]; 9.03% in experiment [4]; 4.76% with Trypanosoma cruzi; 2% in experiment [5]. In addition, the Percent Effect was 8.99% in experiment [6]; -12.8% in the experiment listed under Homo sapiens; 4.17% in [7]; 11.1% in [8]; -4.06% in experiment [9].
On to `O=C(N[C@@H]1CN(c2ncccn2)C[C@@H]2CCCO[C@@H]21)c1cnccn1`, for which the Percent Effect was -0.31% in experiment [1]; 8% in experiment [2]; 1.89% in experiment [3]; 11.3% in [4]; -1.74% in the experiment on Trypanosoma cruzi; -48.6% in [5]. The Percent Effect in experiment [6] is 7.18%; in the experiment filed under Homo sapiens, 10.6%; in [7], -7.29%; in experiment [8] it was 20%; in [9], -6.1%.
Regarding `O=C(O)C1(Cc2cc(-c3ccc(F)cc3F)no2)CCOCC1`, the Percent Effect in experiment [1] is -4.49%; in [2], 4.05%; in [3], 11%; in experiment [4], -5.88%; in the experiment on Trypanosoma cruzi, -8.3%; in experiment [5], -9.51%. The Percent Effect was 14.2% in [6]; 6.33% in the experiment listed under Homo sapiens; -4.3% in [7]; -1.3% in experiment [8]; -7.79% in [9].
Turning to `Cc1cc(C)c(CNC(=O)NCC(O)c2cccc(F)c2)c(=O)[nH]1` (centres undefined), the Percent Effect is -7% in [1]; 7.89% in experiment [2]; 0.0351% in [3]; 13.9% in [4]; -0.0934% with Trypanosoma cruzi; -3.96% in experiment [5]. Besides, the Percent Effect in [6] is 7.36%; in the experiment filed under Homo sapiens it was 7.32%; in experiment [7], 9.36%; in [8] it was 13.6%; in experiment [9] it was -1.76%.
In the case of `CC(=O)N1CCCC1c1cccc(Cc2ccccc2F)n1` (centres undefined), the Percent Effect in [1] was -3.38%; in experiment [2], -9.46%; in [3] it was 3.81%; in [4], -1.05%; with Trypanosoma cruzi, -2.77%; in [5], -1.62%. For the same compound, the Percent Effect in experiment [6] was -1.25%; in the experiment listed under Homo sapiens it was 26.6%; in experiment [7], -4.3%; in experiment [8], -9.09%; in experiment [9], 3.67%.
In the case of `O=C(Cc1cccs1)NC1CCN(c2cccc(F)c2)CC1`, the Percent Effect in experiment [1] is -3.15%; in experiment [2], 16.4%; in experiment [3], 6.31%; in experiment [4] it was 18.6%; in the experiment on Trypanosoma cruzi, 2.74%; in experiment [5], 7.27%. Also, the Percent Effect is 9.05% in [6]; -1.55% in the experiment filed under Homo sapiens; 5.38% in [7]; 15% in experiment [8]; 1.6% in experiment [9].
Take `CN(C)S(=O)(=O)N1CCC(Oc2ccccn2)CC1`: the Percent Effect is -2.83% in experiment [1]; 2.6% in experiment [2]; 2.73% in experiment [3]; -0.581% in experiment [4]; -6.41% in the experiment on Trypanosoma cruzi; -7.1% in experiment [5]. The Percent Effect was 14.1% in [6]; -7.21% in the experiment filed under Homo sapiens; 6.35% in [7]; -1.28% in experiment [8]; -7.73% in experiment [9].
On to `Cc1cc(=O)n(CC(=O)NCCC(C)C)c(-c2cccc(Cl)c2)n1`, for which the Percent Effect is -6.74% in experiment [1]; 2.6% in [2]; 3.52% in [3]; 10.7% in experiment [4]; 2.85% in the experiment on Trypanosoma cruzi; -9.65% in [5]. For the same compound, the Percent Effect in [6] was determined as 6.49%; in the experiment listed under Homo sapiens, 2.45%; in [7], 6.45%; in experiment [8] it was 13.6%; in [9], 5.24%.
